experiment: basal HepG2 mitochondrial membrane potential changes, profiling panel, cell-based, JC-1 fluorescence, 24 h, 100 nL compound (AID 1167); conditions: higher = more signal; further: test concentration not given here

| SMILES | z-score |
| --- | --- |
| COCCOC(=O)N1C(=O)[C@@]2(c3cc(C#CCNC(N)=O)ccc31)[C@H](C(=O)N1CCc3cc(OC)c(OC)cc3C1)[C@H]1C(=O)O[C@H](c3ccccc3)[C@H](c3ccccc3)N1[C@@H]2c1ccc(OCCO)cc1 | -0.691 |
| CCOC(=O)C1=CC[C@@H](c2ccccc2)N(S(=O)(=O)c2ccc(C)cc2)[C@H]1C(=O)OCC | 3 |
| O=C(CS)NCCCCCCNC(=O)[C@@H]1C[C@@H]2C(=O)N3CCC[C@H]3C(=O)N2[C@@H]1c1ccc(O)cc1 | -1.57 |
| CCOC(=O)C1=CCC(c2ccc([N+](=O)[O-])cc2)N(S(=O)(=O)c2ccc(C)cc2)C1 (stereo unspecified) | 2.63 |
| COCCOC(=O)N1C(=O)[C@@]2(c3cc(C#CCNC(N)=O)ccc31)[C@H](c1ccc(O)cc1)N1[C@H](c3ccccc3)[C@H](c3ccccc3)OC(=O)[C@H]1[C@@H]2C(=O)Nc1nc2ccccc2s1 | -2.95 |
| O=c1cccc(CCc2ccccc2)o1 | -0.903 |
| O=C1N(CCS(=O)(=O)c2ccccc2)Cc2ccccc2[C@H]2OC(c3ccc(OCCCO)cc3)=N[C@@]12CCS(=O)(=O)c1ccccc1 | 0.0737 |
| CN(C)C(=O)[C@@]1(CCC(=O)OC(C)(C)C)N=C(c2ccc(OCCCO)cc2)O[C@H]1c1ccccc1 | 0.26 |
| O=C1C2C=CC(C(O)c3ccc(-c4ccccc4)s3)N(n3cnnc3)C2C(=O)N1Cc1ccccc1 (stereo unspecified) | -0.666 |
| CC(C)C(O)C1C=CC2C(=O)N(c3ccccc3)C(=O)C2N1Nc1ccc(C#N)cc1 (stereo unspecified) | -0.421 |
| COC(=O)c1ccc(C(O)C2C=CC3C(=O)N(C)C(=O)C3N2NC(=O)OC(C)(C)C)o1 (stereo unspecified) | -1.28 |

From PubChem BioAssay
